This note sets out measurements from PubChem BioAssay.

Active and inactive are the calls of the source.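 Rule for the calls, unless noted: active = compound raises insulin release from rat beta cells at 5 mM glucose, no numeric limit stated; inactive = the rest.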

A short description of assay [1]: Wnt pathway potentiators raising nuclear beta-catenin – imaging, WNT3A-conditioned medium, mouse C2C12, NPC library, primary screen (AID 1117326; in the data active = nuclear beta-catenin stimulation mostly above about 4.2%, no sharp cut-off; inactive = mostly below about 10%; note: reference of the scale not given here). To be noted: stronger effect = higher value.
Assay [2] in a line: stimulators of insulin release from INS-1E, primary screen, cell-based, 5 mM glucose, NPC library (AID 1117329). Note: reference of the scale not given here. To be noted: rat INS-1E insulin secretion, at 10 µM, stronger effect = higher value.
Assay [3] can be described thus: growth inhibition of GSK3B-pretreated HCT116 cells – cell-based, CellTiter-Glo, 0.2 to 20 µM (AID 1117336;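 active = compounds lowering colon cancer cell viability after pretreatment blocking the GSK3B kinase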). To be noted: HCT116 viability after GSK3B inhibitor, at 20 µM, stronger effect = higher value. (ATP-based viability assays read luminescence as a measure of living cells.)
Assay [4] in a line: inhibition of endothelial tube formation, primary screen, imaging, VEGF stimulated, CD31 staining, tube area, NPC library (AID 1117340;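 active = compound that reduces growth-factor-driven endothelial tube area in a mixed cell culture, no cutoff stated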). The note with it: VEGF-stimulated ADSC/ECFC co-culture, at 10 µM, stronger effect = higher value.
The nature of assay [5]: GLP1 release stimulators, primary, NCI-H716, NPC library (AID 1117341;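 active = compound raises GLP1 secretion from the human gut endocrine cells, with no numeric limit stated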; note: reference of the scale not given here). The note with it: NCI-H716 cells, at 10 µM, stronger effect = higher value.
Assay [6] is described as follows: HCT116 colon cancer cell growth inhibition, primary screen, CellTiter-Glo luminescence, NPC library (AID 1117342;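 active = compounds that lower survival of HCT116 colon cancer cells in the luminescence readout, no numeric limit stated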). The note with it: at 20 µM (top of the series).
Assay [7] can be described thus: reduced SW480 viability measured with CellTiter-Glo, NPC library, primary (AID 1117343;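 active = compounds that lower viability of the colon cancer cells in the luminescence readout, with no numeric limit stated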). The note with it: CellTiter-Glo luminescence; at 20 µM (top of the series).
Assay [8] in a line: NPC library primary testing for decreased DLD-1 cell viability via CellTiter-Glo (AID 1117346;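 active = compounds that lower survival of DLD-1 colon cancer cells in the luminescence readout, no cutoff given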). The note with it: DLD-1 viability, CellTiter-Glo luminescence; at 20 µM (top of the series).

Consider `CC(C)=CCC/C(C)=C/CC/C(C)=C/C(=O)OCC(=O)[C@@]1(O)CC[C@H]2[C@@H]3CCC4=CC(=O)C=C[C@]4(C)[C@H]3[C@@H](O)C[C@@]21C`, for which the nuclear beta-catenin stimulation in assay [1] (at 10 µM) was -1% (inactive); in assay [1] (stimulation, at 2 µM) it was 0%. Besides, in assay [2], the insulin secretion stimulation is -2% (inactive). The viability decrease in assay [3] was 92.3% (active). For the same molecule, the tube area decrease in assay [4] is 107% (active). In addition, in assay [5], the GLP1 secretion stimulation is -0.8% (inactive). Besides, in assay [6], the inhibition of viability is 98.2% (active). Besides, the viability decrease (inhibition) in assay [7] is 86.2% (active); in assay [8], 88.5% (active).
On to `CCOC(=O)c1c(N)sc2c1CCN(Cc1ccccc1)C2`, for which the nuclear beta-catenin stimulation was 0.4% (inactive) in assay [1] (at 10 µM) and 0.3% in assay [1] (stimulation, at 2 µM). Further, in assay [2], the insulin secretion stimulation was -0.1% (inactive). Besides, the viability decrease in assay [3] is 21.9% (inactive). The tube area decrease in assay [4] is 33.8% (inactive). For the same molecule, the GLP1 secretion stimulation in assay [5] is 0.5% (inactive). Further, the inhibition of viability in assay [6] is 47.3% (inactive). Further, the viability decrease (inhibition) is 84.1% (active) in assay [7] and 31.8% (active) in assay [8].
Regarding `CCN1CCN(C(=O)N[C@@H](C(=O)N[C@@H]2C(=O)N3[C@@H]2SC(C)(C)[C@H]3C(=O)O)c2ccccc2)C(=O)C1=O`, the nuclear beta-catenin stimulation in assay [1] (at 10 µM) is 0.2% (inactive); in assay [1] (stimulation, at 2 µM) it was 0.9%. In addition, the insulin secretion stimulation in assay [2] is -0.5% (inactive). Further, the viability decrease in assay [3] was -21.3% (inactive). Also, the tube area decrease in assay [4] is -12.7% (inactive). Moreover, in assay [5], the GLP1 secretion stimulation is -0.4% (inactive). Besides, the inhibition of viability in assay [6] was 23.9% (inactive). The viability decrease (inhibition) is 8.3% (inactive) in assay [7] and -5.2% (inactive) in assay [8].
Take `CCCCCCCCCCCCCCCCCCO`: the nuclear beta-catenin stimulation in assay [1] (at 10 µM) is 0.4% (inactive); in assay [1] (stimulation, at 2 µM), -0.4%. Besides, in assay [2], the insulin secretion stimulation is -1.7% (inactive). In addition, in assay [3], the viability decrease was -15.2% (inactive). Also, in assay [4], the tube area decrease is -3.6% (inactive). For the same molecule, in assay [5], the GLP1 secretion stimulation is 1.9% (inactive). The inhibition of viability in assay [6] is -11.1% (inactive). Besides, the viability decrease (inhibition) is 0.9% (inactive) in assay [7] and -5.65% (inactive) in assay [8].
With `OCc1ccc(Cl)cc1Cl`, the nuclear beta-catenin stimulation in assay [1] (at 10 µM) was 2.2% (inactive); in assay [1] (stimulation, at 2 µM), 0.6%. Moreover, the insulin secretion stimulation in assay [2] was -2% (inactive). In assay [3], the viability decrease is 1.6% (inactive). In assay [4], the tube area decrease was 13.7% (inactive). Further, in assay [5], the GLP1 secretion stimulation is -5% (inactive). In assay [6], the inhibition of viability was -2.7% (inactive). Moreover, the viability decrease (inhibition) in assay [7] is 26.9% (inactive); in assay [8], 13.2% (inactive).
For the molecule `CCCCCCCC(=O)OCC(O)CO` (stereo not given), the nuclear beta-catenin stimulation in assay [1] (at 10 µM) was -2% (inactive); in assay [1] (stimulation, at 2 µM) it was -1.7%. Besides, the insulin secretion stimulation in assay [2] was 2.1% (inactive). For the same molecule, the viability decrease in assay [3] is -10.8% (inactive). Moreover, the tube area decrease in assay [4] was -3.1% (inactive). Also, in assay [5], the GLP1 secretion stimulation is -3.4% (inactive). In addition, in assay [6], the inhibition of viability is -7.47% (inactive). Moreover, the viability decrease (inhibition) is 16.9% (inactive) in assay [7] and -20.5% (inactive) in assay [8].
Turning to `C=CCN1CCc2nc(N)sc2CC1`, the nuclear beta-catenin stimulation is 0.7% (inactive) in assay [1] (at 10 µM) and 1% in assay [1] (stimulation, at 2 µM). Further, in assay [2], the insulin secretion stimulation is -0.5% (inactive). Besides, the viability decrease in assay [3] is -5.1% (inactive). In assay [4], the tube area decrease is 7.1% (inactive). Moreover, the GLP1 secretion stimulation in assay [5] is 0.8% (inactive). For the same molecule, the inhibition of viability in assay [6] is -4% (inactive). Further, the viability decrease (inhibition) in assay [7] was 2.6% (inactive); in assay [8], -3.4% (inactive).
Regarding `c1ccc2c(c1)CCc1ccccc1N2`, the nuclear beta-catenin stimulation is 0.8% (inactive) in assay [1] (at 10 µM) and 2.8% in assay [1] (stimulation, at 2 µM). Also, the insulin secretion stimulation in assay [2] is 0.55% (inactive). In addition, the viability decrease in assay [3] was 8.3% (inactive). Besides, the tube area decrease in assay [4] is -22.5% (inactive). The GLP1 secretion stimulation in assay [5] was 2% (inactive). Besides, the inhibition of viability in assay [6] was -2.9% (inactive). Further, the results for the viability decrease (inhibition) in assay [7] and in assay [8] were -16.7% (inactive) and -6.2% (inactive), respectively.
Regarding `O=C(N/N=C/c1ccccc1O)c1ccncc1`, the nuclear beta-catenin stimulation in assay [1] (at 10 µM) is 32.2% (inactive); in assay [1] (stimulation, at 2 µM), 11.1%. Also, the insulin secretion stimulation in assay [2] is -1.6% (inactive). In assay [3], the viability decrease is 94.3% (active). The tube area decrease in assay [4] is 86.7% (active). The GLP1 secretion stimulation in assay [5] is 2.1% (inactive). For the same molecule, the inhibition of viability in assay [6] was 88.7% (active). The viability decrease (inhibition) was 106% (active) in assay [7] and 57.8% (active) in assay [8].
Take `CC(O)CCCCn1c(=O)c2c(ncn2C)n(C)c1=O` (stereo not given): the nuclear beta-catenin stimulation was -0.6% (inactive) in assay [1] (at 10 µM) and 3.3% in assay [1] (stimulation, at 2 µM). Moreover, the insulin secretion stimulation in assay [2] was 3.75% (inactive). For the same molecule, in assay [3], the viability decrease was 15.3% (inactive). Further, the tube area decrease in assay [4] was -9.4% (inactive). In addition, the GLP1 secretion stimulation in assay [5] was -3.4% (inactive). Also, in assay [6], the inhibition of viability was 0.8% (inactive). The viability decrease (inhibition) in assay [7] is 3.8% (inactive); in assay [8], 6.4% (inactive).
Turning to `C[C@@]12CCC[C@H]1[C@@H]1CC[C@H]3C[C@@H](O)CC[C@]3(C)[C@H]1CC2`, the nuclear beta-catenin stimulation in assay [1] (at 10 µM) is 3% (inactive); in assay [1] (stimulation, at 2 µM) it was -0.1%. Besides, in assay [2], the insulin secretion stimulation is -1% (inactive). Besides, in assay [3], the viability decrease was 65.4% (active). The tube area decrease in assay [4] is -28.4% (inactive). For the same molecule, in assay [5], the GLP1 secretion stimulation is 4% (inactive). The inhibition of viability in assay [6] was -11.6% (inactive). The viability decrease (inhibition) was 121% (active) in assay [7] and 103% (active) in assay [8].
With `COC(=O)c1cc(Cl)ccc1OC`, the nuclear beta-catenin stimulation is -0.1% (inactive) in assay [1] (at 10 µM) and -1.6% in assay [1] (stimulation, at 2 µM). The insulin secretion stimulation in assay [2] is 1.5% (inactive). Also, the viability decrease in assay [3] was 1.2% (inactive). The tube area decrease in assay [4] was -13.8% (inactive). In assay [5], the GLP1 secretion stimulation is 2.6% (inactive). Moreover, the inhibition of viability in assay [6] was 8.2% (inactive). Further, the viability decrease (inhibition) is -4.7% (inactive) in assay [7] and 0.3% (inactive) in assay [8].
Consider `CCOC(=O)C(O)c1ccccc1` (stereo not given), for which the nuclear beta-catenin stimulation in assay [1] (at 10 µM) is 1.9% (inactive); in assay [1] (stimulation, at 2 µM) it was 9.6%. The insulin secretion stimulation in assay [2] is 0% (inactive). Besides, the viability decrease in assay [3] was -1.8% (inactive). The tube area decrease in assay [4] was -9.7% (inactive). In addition, the GLP1 secretion stimulation in assay [5] was 0.1% (inactive). In assay [6], the inhibition of viability was 1.4% (inactive). Besides, the viability decrease (inhibition) in assay [7] was -10% (inactive); in assay [8], -2.3% (inactive).
`COC(=O)c1nc(Cl)c(Cl)nc1N`: the nuclear beta-catenin stimulation in assay [1] (at 10 µM) is 15.9% (active); in assay [1] (stimulation, at 2 µM), 84.9%. For the same molecule, the insulin secretion stimulation in assay [2] was 2.2% (inactive). Further, the viability decrease in assay [3] was 82.2% (active). The tube area decrease in assay [4] is 110% (active). In addition, the GLP1 secretion stimulation in assay [5] is 4.1% (inactive). For the same molecule, the inhibition of viability in assay [6] was 75% (active). Also, the viability decrease (inhibition) in assay [7] is 132% (active); in assay [8], 101% (active).
For the molecule `CCOC(=O)c1ccc(NC(=O)CN2CCCCC2)cc1`, the nuclear beta-catenin stimulation in assay [1] (at 10 µM) was 0.5% (inactive); in assay [1] (stimulation, at 2 µM) it was -1.8%. Moreover, in assay [2], the insulin secretion stimulation was 3.5% (inactive). In addition, the viability decrease in assay [3] is 18.5% (inactive). In addition, the tube area decrease in assay [4] was 0.1% (inactive). The GLP1 secretion stimulation in assay [5] is 0.9% (inactive). Also, the inhibition of viability in assay [6] was 50.7% (active). In addition, the viability decrease (inhibition) in assay [7] is 24.7% (inactive); in assay [8], 5.8% (inactive).
